The results in this text go back to PubChem BioAssay (NCATS).

A short description of experiment [1]: High-throughput drug toxicity screening in the BPDCN cell line Cal-1 (AID 1224825; call rule not given here). Particulars: Cal-1 BPDCN cell viability, qHTS; at 45.8 µM (top of the series). The gist of the method: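 Percent activity derived from CellTiter-Glo luminescence, scaling DMSO to 100% and 9.2 uM final bortezomib to 0%. BPDCN Cal-1 cells (500/well, RPMI plus 10% FBS) incubated with compounds 48 hours at 37C before reading.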
In general terms: Quantitative high-throughput screening tests each substance at several concentrations.

Experiment [2] is described as follows: qHTS assay for measurement of the activity of small molecule inhibitors on Zika virus induced Caspase-3 activity in human iPSC derived neural progenitor cells (hNPCs) (AID 1224857). Further: nearly all actives have a fitted effect of over 65% in size. Further: potency means the concentration at half of the fitted maximal effect. The conditions noted are these: hNPCs ZIKV-induced caspase-3/7, Caspase-Glo luminescence, 6 h; series mostly up to 45.7 µM. Summed up:
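Human iPSC-derived neural progenitor cells pretreated 1 hr with compounds, then infected with Zika virus (2 FFU/cell) for 6 hours at 37 C. Caspase-3/7 measured by Caspase-Glo luminescence; % inhibition calculated from induction scaled to uninfected (0%) and infected (100%) wells.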

A short description of experiment [3]: qHTS assay for measurement of the activity of small molecule inhibitors on Zika virus induced Caspase-3 activity in human astrocytoma cells (AID 1224859).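 Further: plate controls were ZIKV-infected untreated cells for no effect and uninfected cells for full effect.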 Particulars: SNB-19 ZIKV-induced caspase-3/7, luminescence, 6 h; series mostly up to 45.7 µM. Summed up: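 SNB-19 astrocytoma cells, 250/well, pretreated 1 h with compounds, then Zika virus at 2 FFU/cell for 6 h at 37 C; Caspase-Glo 3/7 luminescence after 30 min; percent inhibition normalised to uninfected and infected controls.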

Experiment [4] in a line: qHTS Screen of the MIPE 4.0 Collection Against Ewings Sarcoma (RDES) (AID 1259252). Further: nearly all actives have a fitted effect of over 35% in size. Further: potency means the concentration at half of the fitted maximal effect. Particulars: RD-ES Ewing sarcoma viability, CellTiter-Glo, 48 h; series mostly up to 45.8 µM. The gist of the method: (§1)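 Cells plated in serum-containing RPMI (5% FBS) and treated with compound dilutions for 48 h. Readout luminescent viability; normalization relied on vehicle (no inhibition) and media-only columns (full inhibition).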

The nature of experiment [5]: qHTS Screen of the MIPE 4.0 Collection Against Ewings Sarcoma (TC71) (AID 1259253). Further: nearly all actives have a fitted effect of over 40% in size. Further: potency means the concentration at half of the fitted maximal effect. Particulars: TC71 Ewing sarcoma viability, CellTiter-Glo, 48 h; series mostly up to 45.8 µM. The gist of the method: as §1
A short description of experiment [6]: qHTS Screen of the MIPE 4.0 Collection Against Ewings Sarcoma (EW8) (AID 1259255). Further: nearly all actives have a fitted effect of over 35% in size. Further: potency means the concentration at half of the fitted maximal effect.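 On viability: 100% = DMSO-treated cells and 0% = medium-only wells without cells.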 The conditions noted are these: EW8 Ewing sarcoma viability, CellTiter-Glo, 48 h; series mostly up to 45.8 µM. The gist of the method:
as §1

A short description of experiment [7]: qHTS Screen of the MIPE 4.0 Collection Against Ewings Sarcoma (TC32) (AID 1259256). Further: nearly all actives have a fitted effect of over 45% in size. Further: potency means the concentration at half of the fitted maximal effect. The conditions noted are these: TC32 Ewing sarcoma viability, CellTiter-Glo, 48 h; series mostly up to 45.8 µM. The gist of the method: as §1
Experiment [8] is described as follows: P-glycoprotein substrates identified in KB-8-5-11 adenocarcinoma cell line, qHTS therapeutic library screen (AID 1346987). Further: nearly all actives have a fitted effect of over 65% in size. Further: potency means the concentration at half of the fitted maximal effect. Particulars: KB-8-5-11 (P-gp overexpressing) viability, CellTiter-Glo, 72 h; series mostly up to 44.5 µM. The gist of the method:
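Human cervical adenocarcinoma KB-8-5-11 cells, selected in colchicine to over-express P-gp and assayed without it, were exposed for 72 h to titrated compounds. An ATP-based luminescent viability signal gave AC50.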

Experiment [9] can be described thus: NS1 protein of Zika virus - qHTS assay to identify small molecule inhibitors in human HEK 293 cells (AID 1347053). Further: nearly all actives have a fitted effect of over 55% in size. Further: potency means the concentration at half of the fitted maximal effect. Particulars: HEK293 ZIKV MR766 infection, NS1 TR-FRET, 24 h; series mostly up to 46.1 µM. The gist of the method:
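Read-out is a two-antibody TR-FRET for ZIKV NS1, normalized between uninfected cells and infected cells. Compound added 1 h before MR766 infection at MOI 0.5; human HEK 293 cells incubated 24 h, 37 C.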

A short description of experiment [10]: Identifying Small Molecule Inhibitors of Pancreatic Cancer Stem Cells (SN12C, Adherent) (AID 1259358).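 Further: potency means the concentration at half of the fitted maximal effect; cell survival measured after 48 h of compound exposure.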 Particulars: viability/growth inhibition; series mostly up to 46.1 µM. The gist of the method:
(§2)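 Pre-formed 14-day tumor spheroids or adherent cells dosed and incubated 48 h, 37C, 5% CO2. Viability assessed by CellTiter-Glo.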

A short description of experiment [11]: Identifying Small Molecule Inhibitors of Pancreatic Cancer Stem Cells (A278, Adherent) (AID 1259361).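 Further: viability read after 48 h compound exposure; nearly all actives have a fitted effect of over 35% in size.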 The conditions noted are these: series mostly up to 46.1 µM. Summed up: as §2
A short description of experiment [12]: Identifying Small Molecule Inhibitors of Pancreatic Cancer Stem Cells (Panc1, Adherent) (AID 1259362).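 Further: compound exposure lasted 48 h before the viability read; plate controls were DMSO-treated cells for no effect and cell-free media wells for full effect.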 Particulars: Potency: viability; series mostly up to 46.1 µM. Summed up:
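Viability is scored by CellTiter-Glo luminescence 48 h after dosing, expressed as percent activity against vehicle and no-cell references. Spheroid formats rely on cells cultured 14 days in stem cell media beforehand.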

Experiment [13] in a line: P-glycoprotein substrates identified in KB-3-1 adenocarcinoma cell line, qHTS therapeutic library screen (AID 1346986). Further: nearly all actives have a fitted effect of over 60% in size. The conditions noted are these: KB-3-1 parental cells viability, CellTiter-Glo, 72 h; series mostly up to 44.5 µM. The gist of the method: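 Dose-response cytotoxicity, KB-3-1 vs P-gp-high KB-8-5-11, no colchicine in assay medium. Read: CellTiter-Glo at 72 h.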

Several values for one entry are separate records, joined by “and”; a condition that tells them apart may be missing. Equal entries are not always repeated. Results filed as inconclusive are left out. A structure can be active in one record and inactive in another. Activity calls are given as the source filed them. Unless noted, the call rests on the fitted dose curve; in most records, active means well fitted curve in the direction sought with a large enough effect; inconclusive means small, poorly fitted or top-dose-only effect, or another doubt; inactive means no such curve, though single readings can be large; an effect the other way counts as inactive or inconclusive.

As for `COc1ccc(N(C(=O)Oc2c(C)cccc2C)c2ccnc(Nc3ccc(N4CCN(C)CC4)cc3)n2)c(OC)c1`, the viability (% of control) in experiment [1] turned out to be 13.7%. In addition, the Potency result in [2], in [3] and in [9] was “inactive” in each case. Besides, the Potency in experiment [4] is 1.87 µM (active); in experiment [5] it was 2.35 µM (active); in [6], 2.64 µM (active); in experiment [7], 2.64 µM (active); in experiment [8], “inactive and 20.6 µM (active)”.

For `Cc1ccccc1-n1c(Cn2cnc3c(N)ncnc32)nc2cccc(C)c2c1=O`, the viability (% of control) in experiment [1] was 9.3%. The Potency entry in experiment [2], in [3] and in experiment [12] was “inactive” each time. The Potency in experiment [4] was 1.18 µM (active); in [5], 1.87 µM (active); in [7], 0.833 µM (active); in experiment [10], 18.7 µM (active); in experiment [8], 0.59 µM (active). Also, the IC50 (viability decrease) in experiment [11] was 18.7 µM (active).

`CCNC(=O)CC1N=C(c2ccc(Cl)cc2)c2cc(OC)ccc2-n2c(C)nnc21` (stereo not given): the viability (% of control) in experiment [1] worked out at 11.7%. Besides, the Potency result in [2], in [3], in [13], in experiment [8] and in experiment [9] was “inactive” each time. Moreover, the Potency was 13.2 µM (active) in experiment [4], 16.6 µM (active) in experiment [5], 20.9 µM (active) in experiment [6] and 16.6 µM (active) in experiment [7].

Take `CC(=Cc1csc(C)n1)[C@@H]1C[C@H]2O[C@@H]2CCC[C@H](C)[C@@H](O)[C@@H](C)C(=O)C(C)(C)[C@@H](O)CC(=O)O1`: in [1], the viability (% of control) is 26.8%. Besides, the Potency result in [2], in [3], in experiment [4], in experiment [5], in [6] and in experiment [7] was “inactive” throughout. Besides, in experiment [9], the Potency result was “inactive”. In experiment [8], the Potency was 0.001 µM (active).

Consider `C#CC1(O)CCC2C3CCC4=CC(=O)CCC4(C)C3CCC21C` (stereo not given), for which the viability (% of control) in [1] is 100%. In addition, the Potency result in experiment [2], in experiment [3], in [4], in experiment [5], in experiment [6] and in experiment [7] was “inactive” each time. Also, the Potency entry in experiment [8] and in experiment [9] was “inactive” throughout.

With `CC(=Cc1csc(C)n1)[C@@H]1C[C@H]2O[C@]2(C)CCC[C@H](C)[C@@H](O)[C@@H](C)C(=O)C(C)(C)[C@@H](O)CC(=O)O1`, in experiment [1], the viability (% of control) amounted to 17%. In addition, the Potency result in [2], in [3], in experiment [4], in experiment [5] and in experiment [7] was “inactive” in each case. Further, in experiment [8], the Potency was 0.001 µM (active).

Regarding `CCCC[N+]1(C)[C@H]2CC(OC(=O)[C@H](CO)c3ccccc3)C[C@H]1[C@H]1O[C@H]12` (stereo not given in full), in experiment [1], the viability (% of control) came out at 120%. The Potency entry in experiment [2], in experiment [3], in experiment [4], in experiment [5], in [6] and in [7] was “inactive” each time. The Potency result in experiment [8] and in [9] was “inactive” in each case.

For the compound `c1ccc2c(CN3CCNCC3)cccc2c1`, the viability (% of control) in experiment [1] was 99%. Also, the Potency result in [2], in [3], in [4], in [5], in experiment [7] and in [13] was “inactive” in each case. In addition, the Potency entry in experiment [8] and in experiment [9] was “inactive” each time.

`CC(C)(O)C(=O)Nc1ccc([N+](=O)[O-])c(C(F)(F)F)c1`: the viability (% of control) in [1] was 14.7%. Besides, the Potency result in experiment [2], in experiment [3], in [8] and in experiment [9] was “inactive” each time. Moreover, the Potency was 14.8 µM (active) in experiment [4], 23.5 µM (active) in experiment [5] and 23.5 µM (active) in [7].

Consider `COCC1(CO)C(=O)C2CCN1CC2` (stereo not given), for which, in experiment [1], the viability (% of control) is 2.52%. Besides, the Potency result in experiment [2], in experiment [3], in experiment [8] and in experiment [9] was “inactive” each time. For the same compound, the Potency is 2.09 µM (active) in experiment [4], 2.35 µM (active) in [5] and 2.35 µM (active) in [7].

On to `COC[C@H]1OC(=O)c2coc3c2[C@@]1(C)C1=C(C3=O)[C@@H]2CC[C@H](O)[C@@]2(C)C[C@@H]1OC(C)=O`, for which, in experiment [1], the viability (% of control) worked out at 9.36%. Moreover, the Potency entry in experiment [2] and in experiment [3] was “inactive” in each case. In addition, the Potency is 5.9 µM (active) in [4], 13.2 µM (active) in experiment [5], 6.62 µM (active) in [6] and 2.09 µM (active) in [7].

Regarding `C1=C2CCCN[C@H]2[C@@H]2C[C@H]1[C@@H]1CCCCN1C2`, the viability (% of control) in experiment [1] worked out at 105%. Moreover, the Potency entry in [2], in experiment [3], in experiment [4], in [5], in experiment [7] and in experiment [8] was “inactive” in each case. The Potency result in [9] was “inactive”.

In the case of `C[C@@H]1CC[C@@]2(OC1)O[C@H]1C[C@H]3[C@@H]4CC=C5C[C@@H](O[C@@H]6O[C@H](CO)[C@@H](O[C@@H]7O[C@@H](C)[C@H](O)[C@@H](O)[C@@H]7O)[C@H](O)[C@@H]6O[C@@H]6O[C@@H](C)[C@H](O)[C@@H](O)[C@@H]6O)CC[C@]5(C)[C@@H]4CC[C@]3(C)[C@@H]1[C@H]2C`, the viability (% of control) in [1] worked out at 12.9%. Further, the Potency result in experiment [2] and in experiment [3] was “inactive” in each case. In addition, the Potency in [4] is 4.18 µM (active); in experiment [5], 3.72 µM (active); in experiment [6], 3.72 µM (active); in [7], 3.72 µM (active); in experiment [9] it was 3.72 µM (active).

As for `CC(C)N[C@@H]1CCn2c(=O)[nH]c3cccc(c32)[C@@H]1O`, in [1], the viability (% of control) stood at 7.1%. Moreover, the Potency is 16.6 µM (active) in experiment [2], 1.18 µM (active) in [4], 8.33 µM (active) in [5] and 8.33 µM (active) in experiment [7]. Besides, the Potency entry in [3] and in experiment [9] was “inactive” throughout.

Regarding `C[C@@H]1[C@H](O)[C@@H](C)C=CC=CCCC=CC=CC=CC=C[C@H](O[C@H]2O[C@@H](C)[C@H](O)[C@@H](N)[C@@H]2O)CC2O[C@](O)(C[C@@H](O)[C@H](O)CC[C@@H](O)C[C@@H](O)C[C@@H](O)CC(=O)O[C@H]1C)C[C@H](O)[C@H]2C(=O)O`, in experiment [1], the viability (% of control) came out at 124%. Moreover, the Potency result in [2], in experiment [3], in experiment [4], in [5], in experiment [6] and in experiment [7] was “inactive” throughout. The Potency result in [13], in experiment [8] and in experiment [9] was “inactive” each time.

Consider `C[C@]12Cc3cn[nH]c3C[C@@H]1CC[C@@H]1[C@H]2CC[C@@]2(C)[C@H]1CC[C@]2(C)O`, for which the viability (% of control) in [1] came to 111%. Also, the Potency entry in experiment [2], in experiment [3], in experiment [8] and in experiment [9] was “inactive” throughout. Moreover, the Potency was 2.96 µM (active) in experiment [4], 2.96 µM (active) in experiment [5] and 3.32 µM (active) in experiment [7].

Regarding `C=C[C@@H]1CN2CCC1C[C@@H]2[C@@H](O)c1ccnc2ccccc12` (stereo not given in full), the viability (% of control) in [1] was 93.3%. Besides, the Potency result in [2] and in experiment [3] was “inactive” throughout. For the same compound, the Potency in [4] is 16.6 µM (active).
